{"source": "PubChem BioAssay"}
{"system": "Human papillomavirus type 1a protein E7 (residues 44-93)", "test": "HPV1a E7 fragment binders on microarrays, primary screen, biochemical, small-molecule microarray, residues 44-93, 635 nm fluorescence (AID 1108);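 note: E7 fragment applied at 1 µg/mL in TBST for 1 h at 4 C; score combines spot fluorescence with its signal to noise ratio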", "conditions": "small-molecule microarray binding, fluorescence 635 nm; higher = more signal"}
{"smiles": "O=C(O)[C@@H]1[C@@H]2C(=O)N(c3ccccc3)C(=O)[C@@H]2C[C@@H]1Sc1ccccc1", "composite z-score": -0.933}
{"smiles": "CCCCN1CC=CC23O[C@@H]4/C=C\\CCC(C)OC(=O)C4[C@H]2C(=O)N(CCCO)[C@@H]3C1=O", "note": "(stereo not given in full)", "composite z-score": -0.169}
{"smiles": "CN(C)C(=O)[C@]1(CCC(=O)OC(C)(C)C)N=C(c2ccc(OCCCO)cc2)O[C@@H]1c1ccccc1CN=[N+]=[N-]", "composite z-score": 1.44}
{"smiles": "CCCCCC1=C2CNC(C)(C(=O)OC)C=C2C(C)C1=O", "note": "(stereo not given)", "composite z-score": -0.696}
{"smiles": "CCOC(=O)C[C@H]1[C@H](OC(=O)c2cc3ccccc3oc2=O)[C@@H](NC(=O)c2ccc3ccccc3n2)c2cc(OCCCO)ccc2N1C(=O)Cc1ccc(OC)cc1", "composite z-score": 1.23}
{"smiles": "CS(=O)(=O)CCOC(=O)C1=CC(CCCO)=CC(c2ccc(CN3CCCC3)cc2)N(Cc2sc3ccccc3c2Cl)C=C1C(=O)OCCS(C)(=O)=O", "note": "(stereo not given)", "composite z-score": 0.611}
{"smiles": "NC(=O)NCC#Cc1ccc2c(c1)[C@]1(C(=O)N2)[C@H](c2ccccc2OCCO)N2[C@H](c3ccccc3)[C@H](c3ccccc3)OC(=O)[C@H]2[C@@H]1C(=O)NC[C@H](O)c1ccccc1", "composite z-score": 1.36}
{"smiles": "CC(C)N1C(=O)c2ccccc2[C@@H](C(=O)NCCN2CCOCC2)[C@@H]1c1ccc(CO)cc1", "composite z-score": 0.0391}
{"smiles": "COCCOC(=O)N1C(=O)[C@@]2(c3cc(C#CC4=CCCCC4)ccc31)[C@H](C(=O)Nc1nc3ccccc3s1)[C@H]1C(=O)O[C@H](c3ccccc3)[C@H](c3ccccc3)N1[C@@H]2c1ccc(O)cc1", "composite z-score": 1.39}
{"smiles": "COc1ccc(CCNC(=O)[C@@]2(Sc3ccc(C)cc3)CC(=O)N(Cc3ccccc3C(F)(F)F)[C@@H]2c2ccc(CO)cc2I)cc1", "composite z-score": 0.497}
{"smiles": "COc1ccc([Si](C)(C)[C@H]2[C@H](CC(=O)N3CCC[C@H]3CO)O[C@@]3(C(=O)N(Cc4ccc(N5CCOC5=O)cc4)c4ccccc43)[C@@H]2C)cc1", "composite z-score": 1.37}
{"smiles": "COc1cc(OC)c(C(O)C2C=CC3C(=O)N(Cc4ccccc4)C(=O)C3N2n2cnnc2)cc1Br", "note": "(stereo not given)", "composite z-score": 1.36}
{"smiles": "[N-]=[N+]=Nc1ccccc1C[C@@]1(C(=O)N2CCOCC2)N=C(c2ccc(OCCCO)cc2)O[C@@H]1c1ccccc1", "composite z-score": 1}
{"smiles": "Cc1ccc(C(C)CC(O)C2C=CC3C(=O)N(c4ccccc4)C(=O)C3N2Nc2ccccc2)o1", "note": "(stereo not given)", "composite z-score": 1.44}
{"smiles": "CCOC(=O)C[C@H]1[C@H](OC(=O)c2ccc(C(=O)c3ccccc3)cc2)[C@@H](NC(=O)c2ccc(-c3ccccc3)cc2)c2cc(OCCCO)ccc2N1C(=O)Cc1ccc(OC)cc1", "composite z-score": 0.625}
{"smiles": "CCOC(=O)C1=C[C@@H](C(C)C)N(S(=O)(=O)c2ccc(C)cc2)[C@H]1c1ccc(C(F)(F)F)cc1", "composite z-score": 1.4}
{"smiles": "C=C[C@H]1C(C(=O)OCC)=CC[C@@H](c2ccccc2)N1S(=O)(=O)c1ccc(C)cc1", "composite z-score": 1.4}
{"smiles": "CCCCCCCCCCC(O)C1C=CC2C(=O)N(c3ccccc3)C(=O)C2N1Nc1ccc(C#N)cc1", "note": "(stereo not given)", "composite z-score": 1.38}
{"smiles": "O=C1C[C@]2(c3ccc([N+](=O)[O-])cc3)C(=O)N(C3CC3)c3cc(CO)ccc3[C@H]2N1CC12CC3CC(CC(C3)C1)C2", "composite z-score": 0.471}
{"smiles": "C=C[C@H](C)[C@H](OC(=O)Nc1ccc(SC)cc1)c1ccc(OCCO)cc1", "composite z-score": 0.248}
{"smiles": "O=C1OCCC=C[C@H]2OC34C=CCN(c5ccc6ccccc6c5)C(=O)[C@H]3N(CCCO)C(=O)[C@@H]4C12", "note": "(stereo not given in full)", "composite z-score": -2}
{"smiles": "CCCCN1CC=CC23O[C@@H]4/C=C\\CCCOC(=O)C4[C@H]2C(=O)N(CCO)[C@@H]3C1=O", "note": "(stereo not given in full)", "composite z-score": 0.493}
{"smiles": "COc1cc2c(cc1O)C(c1cccs1)N(Cc1cc3c(cc1Br)OCO3)CC2", "note": "(stereo not given)", "composite z-score": 1.48}
{"smiles": "CCCC[C@@H](O)C1=C(COc2ccccc2)C[C@H]2C(=O)N(Cc3ccccc3)C(=O)[C@H]2[C@H]1CO", "composite z-score": 0.207}
{"smiles": "COc1cc(C(O)C2C=CC3C(=O)N(C)C(=O)C3N2Nc2ccccc2)cc(OC)c1OC", "note": "(stereo not given)", "composite z-score": 0.1}
{"smiles": "COCCOC(=O)N1C(=O)[C@@]2(c3cc(C#CCCO)ccc31)[C@H](c1ccc(OCCO)cc1)N1[C@H](c3ccccc3)[C@H](c3ccccc3)OC(=O)[C@H]1[C@@H]2C(=O)Nc1nc2ccccc2s1", "composite z-score": 0.281}
{"smiles": "C=CCNC(=O)[C@@H]1[C@H]2C(=O)O[C@H](c3ccccc3)[C@H](c3ccccc3)N2[C@H](c2ccc(OCCO)cc2)[C@@]12C(=O)N(C(=O)OCCOC)c1ccc(C#Cc3ccc(OC)cc3)cc12", "composite z-score": 1.01}
{"smiles": "N#Cc1ccc(NN2C(C(O)c3ccc(Br)cc3)C=CC3C(=O)N(c4ccccc4)C(=O)C32)cc1", "note": "(stereo not given)", "composite z-score": -1.46}
{"smiles": "CCCC=C(CCC)[C@@H](NC(=O)C(C)(C)C)c1ccc(C(=O)OC)cc1", "composite z-score": 1.32}
{"smiles": "CO[C@H]1O[C@H](CO)[C@@H](OC(=O)Nc2ccc(Br)cc2)[C@@H]2OC(=O)[C@@H](Cc3ccccc3)C/C=C/C[C@H](Cc3ccccc3)C(=O)O[C@@H]12", "composite z-score": 0.816}
{"smiles": "C#CCN(Cc1ccccc1Br)[C@H](/C=C/c1ccccc1)[C@@H](O)Cc1ccccc1", "composite z-score": 0.169}
{"smiles": "CCCCCN1CC=CC23O[C@@H]4/C=C\\CCCOC(=O)C4[C@H]2C(=O)N(C(C)CO)[C@@H]3C1=O", "note": "(stereo not given in full)", "composite z-score": -0.141}
{"smiles": "CCCCCN1CC=CC23O[C@@H]4C=CCCOC(=O)C4[C@H]2C(=O)N(CCCCCCO)[C@@H]3C1=O", "note": "(stereo not given in full)", "composite z-score": 0.521}
{"smiles": "NC(=O)[C@@]1(Cc2ccccc2)COC(c2ccc(OCCCO)cc2)=N1", "composite z-score": 0.404}
{"smiles": "COC(=O)[C@@]1(Cc2ccc(OC)cc2)[C@H]2c3cc(C(=O)N4CCCC4)n(CCO)c3C[C@H]2CN1C(=O)c1ccccc1", "composite z-score": 1.1}
